# For some of these results: Results with a measured potency or affinity are listed apart.
# Legend:
# Design in all cases: scale not given: direction of the effect not stated beside the values
# [1] = target: Protein translocase subunit SecA (Escherichia coli (strain K12)) (UniProt P10408); assay: Assay to Identify E. coli SecA ATPase Inhibitors; assay type: functional; conditions: 30 µM
# [2] = target: T1, Ubiquitin-activating enzyme e1, putative (Leishmania donovani (strain BPK282A1)) (UniProt E9BSI1); assay: Leishmania donovani Ubiquitin Activating Enzyme (LdE1); assay type: functional; conditions: 30 µM
# T1 sequence (whole entry): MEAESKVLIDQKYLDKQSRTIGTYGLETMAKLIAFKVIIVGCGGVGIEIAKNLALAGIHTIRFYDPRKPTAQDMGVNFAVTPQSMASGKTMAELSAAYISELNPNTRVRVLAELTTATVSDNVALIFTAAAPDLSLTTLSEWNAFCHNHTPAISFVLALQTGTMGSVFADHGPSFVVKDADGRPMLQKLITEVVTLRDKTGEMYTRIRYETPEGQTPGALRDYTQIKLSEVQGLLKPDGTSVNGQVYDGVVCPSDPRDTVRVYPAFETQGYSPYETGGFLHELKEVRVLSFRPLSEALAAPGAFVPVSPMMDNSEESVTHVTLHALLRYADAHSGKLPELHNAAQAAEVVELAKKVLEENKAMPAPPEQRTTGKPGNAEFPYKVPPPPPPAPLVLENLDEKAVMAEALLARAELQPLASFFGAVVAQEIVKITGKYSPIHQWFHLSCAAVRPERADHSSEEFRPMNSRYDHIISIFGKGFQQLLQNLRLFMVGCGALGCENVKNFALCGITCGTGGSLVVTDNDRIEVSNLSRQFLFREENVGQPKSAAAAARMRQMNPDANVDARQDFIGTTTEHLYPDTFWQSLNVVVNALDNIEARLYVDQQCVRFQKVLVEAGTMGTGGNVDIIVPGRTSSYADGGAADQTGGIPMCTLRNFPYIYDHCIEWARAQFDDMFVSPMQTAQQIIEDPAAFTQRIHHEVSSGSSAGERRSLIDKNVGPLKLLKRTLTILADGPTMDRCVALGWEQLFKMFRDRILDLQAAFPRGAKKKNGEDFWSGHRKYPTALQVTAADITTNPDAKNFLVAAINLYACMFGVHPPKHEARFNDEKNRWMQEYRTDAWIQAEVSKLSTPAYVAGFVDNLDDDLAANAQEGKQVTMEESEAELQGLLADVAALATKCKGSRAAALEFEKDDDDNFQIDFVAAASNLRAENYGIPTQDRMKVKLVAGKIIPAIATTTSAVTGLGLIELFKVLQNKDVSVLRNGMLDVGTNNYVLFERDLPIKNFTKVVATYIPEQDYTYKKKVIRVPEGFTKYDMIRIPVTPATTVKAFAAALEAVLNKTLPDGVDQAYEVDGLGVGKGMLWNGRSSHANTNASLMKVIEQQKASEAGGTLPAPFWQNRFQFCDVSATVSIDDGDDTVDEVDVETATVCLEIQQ
# [3] = target: AMP-activated protein kinase, AMPK (Homo sapiens) (UniProt P54646+O43741+P54619+Q9UGJ0+Q9Y478+Q13131+Q9UGI9); assay: AMP-dependent Kinase enzyme assay. An in vitro enzyme assay that detects ADP turnover that is directly proportional to AMPK activity. This uses naive AMPK that is activated during the assay with MK-8722; assay type: functional; conditions: 30 µM
# [4] = target: Sialic acid-binding Ig-like lectin 9 (Homo sapiens) (UniProt Q9Y336); assay: Hs-Siglec9 ALPHAscreen SOP 20170721; conditions: 10 µM
# Trypanosoma cruzi = assay: Trypanosoma cruzi phosphomannomutase and mannose-1-phosphate guanylyltransferase assay; assay type: functional; conditions: 10 µM
# [5] = target: T2, Arginase-2, mitochondrial (Homo sapiens) (UniProt P78540); assay: in vitro enzyme assay to detect the production of urea directly proportional to the activity of Arginase II; assay type: functional; conditions: 33.3 µM; further: in the data most compounds retested in dose-response had high values
# T2 sequence (whole entry): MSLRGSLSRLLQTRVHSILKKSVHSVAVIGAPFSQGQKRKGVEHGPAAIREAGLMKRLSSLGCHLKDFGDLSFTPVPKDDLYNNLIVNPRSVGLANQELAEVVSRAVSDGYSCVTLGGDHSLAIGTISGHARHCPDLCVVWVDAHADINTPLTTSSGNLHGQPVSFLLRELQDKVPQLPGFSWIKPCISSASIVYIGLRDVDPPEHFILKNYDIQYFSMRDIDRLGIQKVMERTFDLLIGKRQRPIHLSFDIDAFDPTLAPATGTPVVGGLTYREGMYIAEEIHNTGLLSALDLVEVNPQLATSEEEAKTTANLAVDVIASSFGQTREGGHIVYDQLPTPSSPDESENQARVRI
# [6] = target: T3, Proteasome subunit beta (Trypanosoma cruzi) (UniProt O96673); assay: Trypanosoma cruzi proteasome chymotrypsin-like activity (TcProtChymo) assay.; further: in the data most compounds retested in dose-response had high values; assay type: functional; conditions: 9.37 µM
# T3 sequence (whole entry): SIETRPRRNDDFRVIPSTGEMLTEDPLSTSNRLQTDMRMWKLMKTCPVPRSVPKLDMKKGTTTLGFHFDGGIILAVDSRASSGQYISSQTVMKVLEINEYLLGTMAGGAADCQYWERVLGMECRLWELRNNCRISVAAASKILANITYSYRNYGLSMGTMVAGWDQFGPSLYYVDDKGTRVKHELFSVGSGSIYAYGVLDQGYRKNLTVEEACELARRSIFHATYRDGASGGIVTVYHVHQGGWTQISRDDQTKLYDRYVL
# Homo sapiens = species on record: Homo sapiens; assay: To identify inhibition of the IFN signalling (Jak-Stat) pathway via expression of an eGFP reporter gene under the control of an IFN-stimulated response element (ISRE) containing MxA promoter.; assay type: functional; conditions: 30 µM
# [7] = target: T4, Tyrosyl-tRNA synthetase, putative (Trypanosoma cruzi (strain CL Brener)) (UniProt Q4DSP6); assay: Trypanosoma cruzi tyrosyl tRNA synthetase (TcYRS) _High Tyrosine SOP; assay type: functional; conditions: 30 µM; further: in the data most compounds retested in dose-response had high values
# T4 sequence (whole entry): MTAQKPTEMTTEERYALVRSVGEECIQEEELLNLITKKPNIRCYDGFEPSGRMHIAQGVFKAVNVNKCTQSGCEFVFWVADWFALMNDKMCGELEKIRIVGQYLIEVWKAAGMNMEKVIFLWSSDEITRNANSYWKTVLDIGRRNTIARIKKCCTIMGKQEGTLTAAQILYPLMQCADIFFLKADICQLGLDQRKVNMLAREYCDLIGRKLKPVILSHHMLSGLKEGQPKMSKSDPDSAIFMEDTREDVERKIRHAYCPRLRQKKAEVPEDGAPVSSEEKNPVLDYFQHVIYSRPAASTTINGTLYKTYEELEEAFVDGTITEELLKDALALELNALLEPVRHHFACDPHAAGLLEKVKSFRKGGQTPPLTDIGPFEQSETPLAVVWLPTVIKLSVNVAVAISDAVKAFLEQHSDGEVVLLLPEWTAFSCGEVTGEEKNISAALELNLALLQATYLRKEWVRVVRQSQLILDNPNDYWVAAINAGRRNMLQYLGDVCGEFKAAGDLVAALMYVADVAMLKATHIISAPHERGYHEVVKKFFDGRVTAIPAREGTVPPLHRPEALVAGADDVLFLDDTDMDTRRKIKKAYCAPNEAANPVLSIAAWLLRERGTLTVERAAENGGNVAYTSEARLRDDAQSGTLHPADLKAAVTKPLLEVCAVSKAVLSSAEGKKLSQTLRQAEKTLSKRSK
# [8] = target: T4, Tyrosyl-tRNA synthetase, putative (Trypanosoma cruzi (strain CL Brener)); assay: Trypanosoma cruzi tyrosyl tRNA synthetase (TcYRS) SOP; assay type: functional; conditions: 30 µM
# [9] = target: Chromo domain-containing protein 1 (Saccharomyces cerevisiae (strain ATCC 204508 / S288c) (Baker's yeast)) (UniProt P32657); assay: ScCHD-1 Enzyme Inhibition Assay; assay type: functional; conditions: 30 µM; further: in the data most compounds retested in dose-response had high values
# Sequence of Chromo domain-containing protein 1 (Saccharomyces cerevisiae (strain ATCC 204508 / S288c) (Baker's yeast)) (P32657 whole entry, the tested form may be a part): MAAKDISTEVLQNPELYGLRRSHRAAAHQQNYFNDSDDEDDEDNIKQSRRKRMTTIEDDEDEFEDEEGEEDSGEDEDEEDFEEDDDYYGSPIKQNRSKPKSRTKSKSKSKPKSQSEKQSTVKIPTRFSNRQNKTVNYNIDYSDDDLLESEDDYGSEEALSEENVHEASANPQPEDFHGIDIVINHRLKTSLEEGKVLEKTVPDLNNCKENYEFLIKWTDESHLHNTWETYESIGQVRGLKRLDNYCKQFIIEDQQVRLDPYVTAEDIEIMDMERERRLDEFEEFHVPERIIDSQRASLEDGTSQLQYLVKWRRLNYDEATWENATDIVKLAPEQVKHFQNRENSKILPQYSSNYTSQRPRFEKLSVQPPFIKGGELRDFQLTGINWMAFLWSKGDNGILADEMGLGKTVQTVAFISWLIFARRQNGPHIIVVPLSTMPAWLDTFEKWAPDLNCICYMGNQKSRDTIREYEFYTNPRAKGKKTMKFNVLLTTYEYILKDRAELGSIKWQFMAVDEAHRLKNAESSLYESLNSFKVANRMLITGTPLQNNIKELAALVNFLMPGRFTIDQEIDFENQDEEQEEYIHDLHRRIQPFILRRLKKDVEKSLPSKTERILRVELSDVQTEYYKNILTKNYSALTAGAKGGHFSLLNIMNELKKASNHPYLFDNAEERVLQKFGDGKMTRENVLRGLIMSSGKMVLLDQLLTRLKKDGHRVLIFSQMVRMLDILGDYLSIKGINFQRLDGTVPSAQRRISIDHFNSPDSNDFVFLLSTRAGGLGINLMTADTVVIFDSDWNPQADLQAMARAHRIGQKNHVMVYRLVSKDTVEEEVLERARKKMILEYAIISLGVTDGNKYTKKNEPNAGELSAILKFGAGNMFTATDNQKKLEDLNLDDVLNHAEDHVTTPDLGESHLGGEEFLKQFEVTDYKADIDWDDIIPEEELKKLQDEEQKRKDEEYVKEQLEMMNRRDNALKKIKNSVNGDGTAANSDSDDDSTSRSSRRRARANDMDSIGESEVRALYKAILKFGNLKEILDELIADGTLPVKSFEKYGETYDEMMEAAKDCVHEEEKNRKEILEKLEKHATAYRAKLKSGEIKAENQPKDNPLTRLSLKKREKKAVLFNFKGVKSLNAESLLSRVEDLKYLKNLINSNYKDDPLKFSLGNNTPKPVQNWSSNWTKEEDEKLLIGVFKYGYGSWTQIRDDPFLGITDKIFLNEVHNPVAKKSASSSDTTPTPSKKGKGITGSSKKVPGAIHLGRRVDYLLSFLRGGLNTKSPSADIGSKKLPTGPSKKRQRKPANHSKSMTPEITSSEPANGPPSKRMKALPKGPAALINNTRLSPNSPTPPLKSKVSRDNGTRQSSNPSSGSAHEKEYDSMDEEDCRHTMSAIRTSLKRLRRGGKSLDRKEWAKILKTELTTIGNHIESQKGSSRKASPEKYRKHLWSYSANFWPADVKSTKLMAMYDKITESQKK
# Sequence of Sialic acid-binding Ig-like lectin 9 (Homo sapiens) (Q9Y336 whole entry): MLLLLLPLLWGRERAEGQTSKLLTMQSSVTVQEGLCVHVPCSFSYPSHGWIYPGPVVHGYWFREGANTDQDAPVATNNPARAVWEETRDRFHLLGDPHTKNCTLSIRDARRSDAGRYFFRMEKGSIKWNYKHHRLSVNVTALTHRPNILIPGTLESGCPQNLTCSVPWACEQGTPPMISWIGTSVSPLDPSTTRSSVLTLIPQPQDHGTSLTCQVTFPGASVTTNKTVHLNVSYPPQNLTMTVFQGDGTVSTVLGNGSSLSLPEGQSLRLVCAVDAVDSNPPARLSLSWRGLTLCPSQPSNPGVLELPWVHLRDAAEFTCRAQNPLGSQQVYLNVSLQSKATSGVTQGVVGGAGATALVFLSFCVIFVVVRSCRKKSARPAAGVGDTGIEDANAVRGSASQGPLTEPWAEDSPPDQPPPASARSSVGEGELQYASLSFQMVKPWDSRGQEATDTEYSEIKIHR
# Sequence of Protein translocase subunit SecA (Escherichia coli (strain K12)) (P10408 whole entry): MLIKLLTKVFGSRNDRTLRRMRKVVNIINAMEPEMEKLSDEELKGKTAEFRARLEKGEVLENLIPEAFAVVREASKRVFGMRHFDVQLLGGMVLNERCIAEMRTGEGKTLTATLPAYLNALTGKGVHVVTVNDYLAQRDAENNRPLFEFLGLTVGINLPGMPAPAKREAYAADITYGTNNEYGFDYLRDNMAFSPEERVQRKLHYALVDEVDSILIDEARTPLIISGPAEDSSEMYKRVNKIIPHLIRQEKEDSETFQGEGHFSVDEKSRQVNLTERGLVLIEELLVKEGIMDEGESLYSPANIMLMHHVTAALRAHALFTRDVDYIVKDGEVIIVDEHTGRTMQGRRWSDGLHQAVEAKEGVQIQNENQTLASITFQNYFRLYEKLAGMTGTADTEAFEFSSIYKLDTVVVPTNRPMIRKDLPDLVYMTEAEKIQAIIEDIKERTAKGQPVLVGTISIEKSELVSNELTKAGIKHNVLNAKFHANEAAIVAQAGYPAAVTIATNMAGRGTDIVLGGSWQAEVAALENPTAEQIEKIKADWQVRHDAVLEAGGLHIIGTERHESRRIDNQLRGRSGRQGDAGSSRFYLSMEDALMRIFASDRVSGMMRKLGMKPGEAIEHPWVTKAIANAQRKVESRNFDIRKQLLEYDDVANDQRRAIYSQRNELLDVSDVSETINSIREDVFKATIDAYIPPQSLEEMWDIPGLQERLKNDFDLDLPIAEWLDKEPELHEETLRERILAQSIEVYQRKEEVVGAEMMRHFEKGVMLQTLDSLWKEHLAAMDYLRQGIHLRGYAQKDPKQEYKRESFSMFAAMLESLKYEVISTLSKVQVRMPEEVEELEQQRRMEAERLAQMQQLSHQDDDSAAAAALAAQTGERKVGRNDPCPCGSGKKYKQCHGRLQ
smiles,measurement,setting,value
Cc1cc(CN(C)C2CCCN(Cc3noc(C4CC4)n3)C2)no1 (stereo unspecified),Percent Effect,[1],-2.13%
same,Percent Effect,[2],15.8%
same,Percent Effect,[3],-10.8%
same,Percent Effect,[4],-8.06%
same,Percent Effect,Trypanosoma cruzi,-9.62%
same,Percent Effect,[5],-1.8%
same,Percent Effect,[6],12.4%
same,Percent Effect,Homo sapiens,15.9%
same,Percent Effect,[7],1.48%
same,Percent Effect,[8],3.7%
same,Percent Effect,[9],-9.14%
COC(=O)CCC(=O)N1CCC2(CN(Cc3cccc(F)c3)C2)C1,Percent Effect,[1],-1.57%
same,Percent Effect,[2],0%
same,Percent Effect,[3],35.4%
same,Percent Effect,[4],0.909%
same,Percent Effect,Trypanosoma cruzi,1.54%
same,Percent Effect,[5],-52.5%
same,Percent Effect,[6],1.71%
same,Percent Effect,Homo sapiens,-9.09%
same,Percent Effect,[7],-2.08%
same,Percent Effect,[8],-2.5%
same,Percent Effect,[9],-1.45%
O=C(Cc1cccc(F)c1)N1CCCCC1c1ccn2ccnc2n1 (stereo unspecified),Percent Effect,[1],-5.83%
same,Percent Effect,[2],-4.05%
same,Percent Effect,[3],14.6%
same,Percent Effect,[4],3.14%
same,Percent Effect,Trypanosoma cruzi,-3.16%
same,Percent Effect,[5],-4.41%
same,Percent Effect,[6],5.3%
same,Percent Effect,Homo sapiens,10.2%
same,Percent Effect,[7],-4.3%
same,Percent Effect,[8],-9.09%
same,Percent Effect,[9],-10.5%
CC(O)CN1CCC(CNCc2ccc(S(C)(=O)=O)cc2)CC1 (stereo unspecified),Percent Effect,[1],-2%
same,Percent Effect,[2],19.2%
same,Percent Effect,[3],-8.77%
same,Percent Effect,[4],13.4%
same,Percent Effect,Trypanosoma cruzi,2.15%
same,Percent Effect,[5],8.64%
same,Percent Effect,[6],24.5%
same,Percent Effect,Homo sapiens,5.76%
same,Percent Effect,[7],4.3%
same,Percent Effect,[8],15%
same,Percent Effect,[9],-7.9%
CN(Cc1nc(C2CC2)no1)C1CCCN(c2cccnn2)C1 (stereo unspecified),Percent Effect,[1],-1.65%
same,Percent Effect,[2],-17.7%
same,Percent Effect,[3],11.7%
same,Percent Effect,[4],7.67%
same,Percent Effect,Trypanosoma cruzi,1.6%
same,Percent Effect,[5],1.14%
same,Percent Effect,[6],-0.573%
same,Percent Effect,Homo sapiens,-0.447%
same,Percent Effect,[7],6.4%
same,Percent Effect,[8],3.8%
same,Percent Effect,[9],4.91%
Cc1cnn(CC2CCCN2Cc2nnsc2Cl)c1 (stereo unspecified),Percent Effect,[1],-4.93%
same,Percent Effect,[2],0%
same,Percent Effect,[3],-0.946%
same,Percent Effect,[4],-0.665%
same,Percent Effect,Trypanosoma cruzi,-3.68%
same,Percent Effect,[5],-2.66%
same,Percent Effect,[6],0.573%
same,Percent Effect,Homo sapiens,28.5%
same,Percent Effect,[7],2.46%
same,Percent Effect,[8],-3.8%
same,Percent Effect,[9],3.6%
Cc1cc(C[C@@H]2COC[C@H]2NCc2ccc(Br)s2)on1,Percent Effect,[1],-7.36%
same,Percent Effect,[2],1.35%
same,Percent Effect,[3],9.27%
same,Percent Effect,[4],-0.828%
same,Percent Effect,Trypanosoma cruzi,-2.77%
same,Percent Effect,[5],-7.19%
same,Percent Effect,[6],-1.72%
same,Percent Effect,Homo sapiens,31.8%
same,Percent Effect,[7],-2.15%
same,Percent Effect,[8],-3.9%
same,Percent Effect,[9],-6.34%
CC(C)COCC1CN(Cc2ccc3c(c2)OCO3)Cc2ncn(C)c21 (stereo unspecified),Percent Effect,[1],-6.14%
same,Percent Effect,[2],-5.41%
same,Percent Effect,[3],10.1%
same,Percent Effect,[4],2.92%
same,Percent Effect,Trypanosoma cruzi,-1.17%
same,Percent Effect,[5],-3.75%
same,Percent Effect,[6],2.11%
same,Percent Effect,Homo sapiens,29.9%
same,Percent Effect,[7],3.96%
same,Percent Effect,[8],3.66%
same,Percent Effect,[9],0.344%
CC1CCN(S(=O)(=O)NCc2ccccc2Cn2cncn2)CC1,Percent Effect,[1],-3.83%
same,Percent Effect,[2],13.9%
same,Percent Effect,[3],6.66%
same,Percent Effect,[4],0.681%
same,Percent Effect,Trypanosoma cruzi,-1.54%
same,Percent Effect,[5],3.23%
same,Percent Effect,[6],13.4%
same,Percent Effect,Homo sapiens,10.6%
same,Percent Effect,[7],3.12%
same,Percent Effect,[8],20.2%
same,Percent Effect,[9],-23.4%
Cc1csc(N2CCN(Cc3ccccn3)CC2C)n1 (stereo unspecified),Percent Effect,[1],-3.15%
same,Percent Effect,[2],5.48%
same,Percent Effect,[3],-20.3%
same,Percent Effect,[4],-2.48%
same,Percent Effect,Trypanosoma cruzi,-2.74%
same,Percent Effect,[5],0.909%
same,Percent Effect,[6],13.3%
same,Percent Effect,Homo sapiens,19.9%
same,Percent Effect,[7],9.68%
same,Percent Effect,[8],12.5%
same,Percent Effect,[9],-2.29%
CCOc1ccccc1C(CC(=O)Nc1ccc(C)cn1)NC(C)=O (stereo unspecified),Percent Effect,[1],-3.17%
same,Percent Effect,[2],10.5%
same,Percent Effect,[3],7.35%
same,Percent Effect,[4],5.85%
same,Percent Effect,Trypanosoma cruzi,6.77%
same,Percent Effect,[5],1.15%
same,Percent Effect,[6],4.34%
same,Percent Effect,Homo sapiens,4.19%
same,Percent Effect,[7],8.33%
same,Percent Effect,[8],17.1%
same,Percent Effect,[9],-15.3%
